The list is not random: actives were taken first. Their share in the collection is about 1%.
Hsp90 block: tumor Hsp90 inhibitors, primary screen, cell lysate, fluorescence polarization, NCI-N417 lysate; Heat shock protein HSP 90-alpha (Homo sapiens), P07900; Cy3B-geldanamycin FP displacement; inhibition, % at 30 µM; 64,000 tested, 0.35% active;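 active = inhibition above 50%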
MKP-1 inh: MKP-1 phosphatase inhibitors, primary screen, biochemical, in vitro; Dual specificity protein phosphatase 1 (Homo sapiens), P28562; recombinant MKP-1, OMFP hydrolysis fluorescence; inhibition, %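 (compounds tested at a single concentration somewhere between 10 and 100 µM)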; 65,000 tested, 0.15% active; AID 374, 2006;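 active = inhibition above about 50%, limit read from the data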
Cdc25B inh: inhibitors of Cdc25B phosphatase catalytic domain, primary screen, biochemical, OMFP fluorescence; recombinant Cdc25B, OMFP fluorescence Ex485/Em525; 65,000 tested, 0.1% active; inhibition, %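 (compounds tested at 10 µM final in the well)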; in the data active = inhibition above about 50%
SK-BR-3 tox 24h: SK-BR-3 proliferation inhibitors, primary screen, cell-based, human, 24 h; viability, % at 10 µM; 41,000 tested, 0.47% active; SK-BR-3 viability, CellTiter-Glo ATP luminescence; hits give low values;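 active = viability at or below the median of all test compounds minus 3 SD, in both replicates if run twice, cut at about 45% in these data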
WNV protease inh: inhibitors of WNV NS2B-NS3 protease, primary screen, biochemical, fluorogenic substrate; 65,000 tested, 0.18% active; Genome polyprotein (West Nile virus), P06935; fluorogenic substrate Ex360/Em465; hits give low values; z-score (no concentration beside the values); in the data active = z-score below about -3
Target sequence (P06935 1371-1501 limits assumed): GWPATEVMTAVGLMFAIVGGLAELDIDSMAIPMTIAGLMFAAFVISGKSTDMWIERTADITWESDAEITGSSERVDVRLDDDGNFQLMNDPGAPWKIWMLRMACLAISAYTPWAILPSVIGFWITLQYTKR
Target sequence (P06935 1502-1679 limits assumed): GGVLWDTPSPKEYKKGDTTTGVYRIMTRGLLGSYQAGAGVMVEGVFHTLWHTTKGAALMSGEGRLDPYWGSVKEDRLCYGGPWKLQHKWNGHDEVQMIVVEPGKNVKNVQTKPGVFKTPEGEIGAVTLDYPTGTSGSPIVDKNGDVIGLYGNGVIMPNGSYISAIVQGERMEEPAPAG
Redox 05 DTT: redox cycling H2O2 generation, 0.5 mM DTT, dose response, artefact control, biochemical, Cdc25B catalytic domain; shares compounds with Cdc25B inh; AID 682, 2007; EC50, µM; 30 tested, 50% active; cell-free redox cycling H2O2 generation; in the data active = EC50 below about 30 µM
Redox 1 DTT: redox cycling H2O2 generation, 1 mM DTT, dose response, artefact control, biochemical, 1.0 mM DTT, Cdc25B catalytic domain; EC50, µM; cell-free redox cycling H2O2 generation; shares compounds with Cdc25B inh; AID 683, 2007; 30 tested, under 10 active; in the data active = EC50 below about 50 µM
Redox cycler: redox cycling hydrogen peroxide production, dose response, artefact control, biochemical, probe assessment; shares compounds with MKP-1 inh; Redox cycling H2O2 generation, DTT, phenol red/HRP; EC50, µM; 60 tested, under 10 active; call rule not given here
Hits are given with their value; - = inactive; ? = inconclusive; . = no result given.

SMILES | Hsp90 block | MKP-1 inh | Cdc25B inh | SK-BR-3 tox 24h | WNV protease inh | Redox cycler | others
N#Cc1c(N2CCCC2)nc(N)c2c(N)nc(N3CCCC3)cc12 | 77 | 76 | 101 | . | - | - | Redox 05 DTT=13;Redox 1 DTT=27
Cc1nc2c(C(=O)NCCC3=CCCCC3)c[nH]n2c(=O)c1Cl | - | 54 | - | . | - | -
O=C1CC(Cc2ccccc2)C(=O)N1Cc1ccco1 (stereo not given) | - | - | - | . | - | .
CCOC(=O)C1CCCN(C(=O)c2cc3c(=O)n4cccc(C)c4nc3n2C)C1 (stereo not given) | - | - | - | - | - | .
O=C(Nc1cccc(F)c1)c1cccnc1N1CCOCC1 | - | - | - | . | - | .
COc1ccc(OC)c(NC(=O)Cn2cc(C#N)c3cc(Br)ccc32)c1 | - | - | - | - | - | .
COc1cc(N=Cc2ccc([N+](=O)[O-])cc2)c2ncccc2c1 | - | . | . | . | . | .
CC1=C(/C=C/C(C)=C/C=C/C(C)=C/C(=O)O)C(C)(C)CCC1 | - | 56 | - | - | - | -
COc1ccc(-c2nc3c(n2O)CCCC3=O)cc1OC | - | - | - | - | - | .
N=c1n(CCN2CCCC2)c2ccccc2n1CC(O)c1ccco1 (stereo not given) | - | - | - | - | - | .
O=C(OC1CCCCC1)c1ccc2c(c1)C1C=CCC1C(C(=O)O)N2 (stereo not given) | - | 52 | 63 | - | -5.6 | - | Redox 05 DTT=-;Redox 1 DTT=-
CCOC(=O)N1CCC(NC(=O)CSCc2nc(-c3cccc(OC)c3)oc2C)CC1 | - | - | - | . | - | .
CCn1c(CSc2nc3ccccc3n2C)nc2ccccc21 | - | - | - | . | - | .
CCCCn1c(SCC(=O)c2ccc(OC)cc2OC)nc2cc(S(N)(=O)=O)ccc21 | - | 54 | - | . | - | -
O=c1[nH]c(Nc2ccccc2)cc2ccccc12 | - | - | 85 | - | - | . | Redox 05 DTT=-;Redox 1 DTT=-
C=CCn1c(SCC(N)=O)nnc1-c1ccccc1O | - | - | - | - | - | .
O=C1Cc2ccccc2C(=O)N1CCc1ccccc1 | - | - | 59 | . | - | . | Redox 05 DTT=-;Redox 1 DTT=-
Cc1ccsc1C=Nc1ccc(O)cc1 | - | - | - | . | - | .
O=C(CNC(=O)c1ccco1)OCc1ccc(Cl)cc1 | . | - | - | - | - | .
CCOc1ccc2noc3c2c1C(=O)c1ccccc1-3 | - | 65 | 92 | . | - | - | Redox 05 DTT=-;Redox 1 DTT=-
CCOC(=O)CS(=O)(=O)c1nc(-c2ccccc2)cc(C(F)(F)F)n1 | - | - | - | ? | - | .
CC(C)Cn1c(N)c(C(=O)COC(=O)c2cc(-c3ccco3)nc3ccccc23)c(=O)n(C)c1=O | - | 51 | - | . | - | -
O=C1C=C(NCc2ccc(Cl)c(Cl)c2)CC1 | - | 70 | - | . | - | -
COc1cc(/C=C(/C#N)c2ccc(F)cc2)ccc1OCc1ccc(C(=O)O)o1 | - | 62 | - | - | - | -
CCOc1ccc(-c2cc3nc(C4CCN(C(=O)OC(C)(C)C)CC4)c(C(=O)O)cn3n2)cc1 | - | 64 | - | . | - | -
O=C(NC1(O)C(=O)c2ccccc2C1=O)c1ccccc1 | 73 | 62 | 96 | - | - | - | Redox 05 DTT=29;Redox 1 DTT=-
CCN(CC)CCCN1C(=O)C(=O)/C(=C(/O)c2ccccc2)C1c1cc(OC)ccc1OC (stereo not given) | - | - | - | - | - | .
CC1(C)CCCN(C(=O)c2coc(=O)c(Br)c2)C1 | - | - | - | - | - | .
O=C(O)C1Nc2c(O)cccc2C2C=CCC12 (stereo not given) | - | - | 56 | - | - | . | Redox 05 DTT=-;Redox 1 DTT=-
CC(C)(C)N1C(=O)Cc2c1nc(N)c1c(N)nc(N3CCCCC3CO)c(C#N)c21 (stereo not given) | - | 53 | - | . | - | -
